Records with an inconclusive call do not appear. Activity calls are given as the source filed them. Calls come from the whole dose curve; as a rule, active = well fitted curve in the direction sought with a large enough effect; inconclusive = small, poorly fitted or top-dose-only effect, or another doubt; inactive = no such curve, though single readings can be large; an effect the other way counts as inactive or inconclusive.
Target: Cytochrome P450 3A4 (Homo sapiens) (UniProt P08684)
Sequence (P08684 whole entry, looked up): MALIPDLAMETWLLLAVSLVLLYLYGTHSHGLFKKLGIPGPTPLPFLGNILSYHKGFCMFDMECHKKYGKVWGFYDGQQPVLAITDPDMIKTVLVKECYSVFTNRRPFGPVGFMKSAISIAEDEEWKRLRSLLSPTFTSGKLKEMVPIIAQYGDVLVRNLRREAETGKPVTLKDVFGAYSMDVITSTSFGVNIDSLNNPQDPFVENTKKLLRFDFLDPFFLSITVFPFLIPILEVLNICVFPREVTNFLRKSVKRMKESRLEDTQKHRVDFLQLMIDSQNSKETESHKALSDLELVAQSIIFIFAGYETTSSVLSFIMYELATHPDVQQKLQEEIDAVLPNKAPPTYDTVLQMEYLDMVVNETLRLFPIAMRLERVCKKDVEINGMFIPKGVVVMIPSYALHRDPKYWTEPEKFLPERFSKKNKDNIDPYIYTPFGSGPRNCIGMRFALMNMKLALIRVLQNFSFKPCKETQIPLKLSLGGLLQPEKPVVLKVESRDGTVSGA
Assay: qHTS Assay for Inhibitors and Substrates of Cytochrome P450 3A4 (AID 884); note: % is set by controls: 0 for no effect and ±100 for the full control effect; nearly all actives have a fitted effect of over 50% in size
Details: recombinant CYP3A4, Luciferin-PPXE luminescence; series mostly up to 57.1 µM; activity change, negative = inhibition: at the top concentration
In short: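 20 nM human CYP3A4 with 25 uM Luciferin-PPXE (at KM) in 200 mM KPO4, preincubated 10 min with compound; NADPH regeneration started a 60 min RT reaction. Luciferin detected by luminescence, normalized to 57 uM ketoconazole as full inhibition.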
In the case of `O=c1[nH]cnc2nc[nH]c12`, the “activity change, negative = inhibition” value is reported as -14.1% (inactive). With `CC(N)CCCC(C)(C)O` (configuration not stated) the “activity change, negative = inhibition” value was -13.7% (inactive). For `C[N+]1(C)CCCC(OC(=O)C(O)(c2ccccc2)c2ccccc2)C1` (configuration not stated), the “activity change, negative = inhibition” value was -0.511% (inactive). For `CC(=O)NCc1c(I)c(NC(C)=O)c(I)c(C(=O)O)c1I`, the “activity change, negative = inhibition” value was -5.53% (inactive). For `O=C(O)c1cc(=O)c2ccccc2o1`, the “activity change, negative = inhibition” value was -8.31% (inactive). With `Cn1c(=O)c2c(ncn2CCO)n(C)c1=O` the “activity change, negative = inhibition” value was -11.4% (inactive). For `CCOC(N)=O`, the “activity change, negative = inhibition” value was -9.97% (inactive). In the case of `C/C=C/C(=O)N(CC)c1ccccc1C`, the “activity change, negative = inhibition” value is reported as 58.9% (inactive). With `Cn1c([N+](=O)[O-])cnc1COC(N)=O` the “activity change, negative = inhibition” value was 8.85% (inactive). For `O=C(O)c1ccccc1OP(=O)(O)O`, the “activity change, negative = inhibition” value was 7.61% (inactive). For `CCCCCC(C)N` (configuration not stated), the “activity change, negative = inhibition” value was -7.52% (inactive). With `NS(=O)(=O)c1cc(C2(O)NC(=O)c3ccccc32)ccc1Cl` (configuration not stated) the “activity change, negative = inhibition” value was -2.66% (inactive).

Target: Cytochrome P450 2D6 (Homo sapiens) (UniProt P10635)
Sequence (P10635 whole entry, looked up): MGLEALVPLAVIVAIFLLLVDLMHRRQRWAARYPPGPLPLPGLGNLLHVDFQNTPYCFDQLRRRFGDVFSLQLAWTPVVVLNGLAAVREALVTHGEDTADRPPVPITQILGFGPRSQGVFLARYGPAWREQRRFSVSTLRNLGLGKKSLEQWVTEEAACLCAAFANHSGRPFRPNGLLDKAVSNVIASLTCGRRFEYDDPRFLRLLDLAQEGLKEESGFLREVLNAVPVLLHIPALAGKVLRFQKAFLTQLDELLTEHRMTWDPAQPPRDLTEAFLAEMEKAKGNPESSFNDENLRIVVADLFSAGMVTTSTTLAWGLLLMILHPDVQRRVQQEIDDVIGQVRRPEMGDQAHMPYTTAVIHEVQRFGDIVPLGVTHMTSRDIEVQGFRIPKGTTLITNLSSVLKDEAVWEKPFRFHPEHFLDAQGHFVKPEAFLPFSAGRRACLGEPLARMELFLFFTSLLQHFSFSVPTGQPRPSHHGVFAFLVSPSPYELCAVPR
Assay: qHTS Assay for Inhibitors and Substrates of Cytochrome P450 2D6 (AID 891); note: potency is the fitted concentration of half-maximal effect; nearly all actives have a fitted effect of over 60% in size
Details: recombinant CYP2D6, luciferin-ME EGE luminescence; series mostly up to 11.4 µM; activity change, negative = inhibition: at the top concentration
Procedure: NIH Molecular Libraries Screening Centers Network [MLSCN]
NIH Chemical Genomics Center [NCGC]
The P450 gene superfamily is involved in the metabolism and clearance of xenobiotics. This assay used human CYP2D6 to measure the demethylation of ethylene glycol ester of luciferin 6' methyl ether (Luciferin-ME EGE; […]) to luciferin. The luciferin is then measured by luminescence after the addition of a luciferase detection reagent. Luciferin-ME EGE concentration in the assay was equal to its Km for CYP2D6. Inhibitors and some substrates limit the production of luciferin, and decrease measured luminescence.
NCGC Assay Protocol Summary:
Two uL of enzyme and substrate mix (final concentrations: 5nM CYP2D6, 30uM Luciferin-ME EGE, 100mM KPO4) were dispensed into a white, solid bottom 1536-well microtiter plate. 23nL of compound was transferred by a pin tool. The plate was incubated at room temperature for 10 min. Two uL of an NADPH regeneration solution (Promega supplied reagent) was dispensed and the reaction was allowed to continue for 60 min at room temperature. Then the reaction was stopped by reconstituted luciferin detection buffer. After another 20 min of incubation the plate was read on the ViewLux (Perkin Elmer) at 60 sec exposure and 2x2 binning. This protocol was carried out with Promega-Glo reagents and further information can be found at http://www.promega.com/tbs/tb325/tb325.pdf. Data were normalized to the to AC100 inhibition (1.43 uM quinidine).
Keywords: P450, CYP2D6, Luciferase, MLSMR, MLSCN, NIH Roadmap, qHTS, NCGC
With `CC[N+](CC)(CC(=O)Nc1c(C)cccc1C)Cc1ccccc1` the Potency was 7.9 nM (active). For `CC(=O)SC[C@@H](Cc1ccccc1)C(=O)NCC(=O)OCc1ccccc1`, the Potency was 316 nM (active). In the case of `CC[N+](C)(CC)CCOC(=O)C1c2ccccc2Oc2ccccc21`, the Potency is reported as 3980 nM (active). In the case of `CCN(CC)CCOC(=O)C(c1ccccc1)c1ccccc1`, the Potency is reported as 5010 nM (active).

Target: Cytochrome P450 2C19 (Homo sapiens) (UniProt P33261)
Sequence (P33261 whole entry, looked up): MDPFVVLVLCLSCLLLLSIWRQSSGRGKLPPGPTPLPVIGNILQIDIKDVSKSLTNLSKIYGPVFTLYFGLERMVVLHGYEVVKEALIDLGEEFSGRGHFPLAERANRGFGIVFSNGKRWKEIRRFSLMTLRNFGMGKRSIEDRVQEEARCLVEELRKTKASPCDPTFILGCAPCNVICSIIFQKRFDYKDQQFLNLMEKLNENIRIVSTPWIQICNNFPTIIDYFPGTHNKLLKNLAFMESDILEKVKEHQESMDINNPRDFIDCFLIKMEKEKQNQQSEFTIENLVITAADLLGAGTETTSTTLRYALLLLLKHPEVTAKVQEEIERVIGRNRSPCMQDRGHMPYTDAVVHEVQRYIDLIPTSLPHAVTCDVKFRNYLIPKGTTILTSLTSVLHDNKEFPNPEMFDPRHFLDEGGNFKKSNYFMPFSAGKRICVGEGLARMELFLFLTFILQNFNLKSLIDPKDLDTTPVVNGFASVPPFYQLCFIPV
Assay: qHTS Assay for Inhibitors and Substrates of Cytochrome P450 2C19 (AID 899); note: nearly all actives have a fitted effect of over 60% in size; note: potency is the fitted concentration of half-maximal effect; for activity, negative = inhibition: % is set by controls: 0 for no effect and ±100 for the full control effect
Details: recombinant CYP2C19, luciferin-H EGE luminescence; series mostly up to 25.6 µM; activity, negative = inhibition: at the top concentration
In short: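 Human CYP2C19 (5nM) with Luciferin-H EGE at 10uM (its KM) in 50mM KPO4 was preincubated with compound for 10 min at 37C. NADPH regeneration started a 60 min 37C reaction. Luciferin was read by luminescence, normalized to 57uM ketoconazole.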
With `CCc1cccc(CC)c1NC(=O)CN(CC(=O)O)CC(=O)O` the “activity, negative = inhibition” value was 47.7% (inactive). For `CC(=O)SC[C@@H](Cc1ccccc1)C(=O)NCC(=O)OCc1ccccc1`, the Potency was 126 nM (active). In the case of `O=C1c2ccccc2S(=O)(=O)N1CCCCN1CCN(c2ncccn2)CC1`, the Potency is reported as 631 nM (active).

Tested on: not listed separately
Assay: Confirmation and Secondary Assay for Modulators of Hemoglobin Beta Chain Splicing at IVS2 654 locus (AID 910);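 note: per-well total GFP intensity by laser scanning cytometry after 2-day treatment; % of control where 0% means no effect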
Details: HeLa EGFP-654 splicing reporter, GFP fluorescence, 48 h; series mostly up to 46.1 µM; activation (splicing correction): at the top concentration
In short: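 HeLa cells stably carrying EGFP interrupted by mutant beta-globin IVS2-654 intron (CMV-driven) were treated with compound for 2 days at 37C; corrected splicing was scored as total peak GFP intensity per well (488 nm excitation, 500-520 nm emission).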
With `CN1CCCN=C1COC(=O)C(O)(c1ccccc1)C1CCCCC1` (configuration not stated) the “activation (splicing correction)” value was 4.93% (inactive). In the case of `COc1ccccc1OCC(O)CO` (configuration not stated), the “activation (splicing correction)” value is reported as -0.954% (inactive). In the case of `CCCCC1(COC(=O)CCC(=O)O)C(=O)N(c2ccccc2)N(c2ccccc2)C1=O`, the “activation (splicing correction)” value is reported as 5.09% (inactive). For `NS(=O)(=O)c1cc2c(cc1C(F)(F)F)NCNS2(=O)=O`, the “activation (splicing correction)” value was 3.86% (inactive). With `NCc1ccc(S(N)(=O)=O)cc1` the “activation (splicing correction)” value was 2.19% (inactive). In the case of `CC(C)=CCC/C(C)=C/CO`, the “activation (splicing correction)” value is reported as 5.33% (inactive). With `CNCc1ccccc1` the “activation (splicing correction)” value was 8.41% (inactive). With `O=c1[nH]cnc2nc[nH]c12` the “activation (splicing correction)” value was 2.78% [at 38.3 µM] (inactive). For `CCS(=O)(=O)CCn1c([N+](=O)[O-])cnc1C`, the “activation (splicing correction)” value was 5.72% (inactive). In the case of `O=C(CCBr)N1CCN(C(=O)CCBr)CC1`, the “activation (splicing correction)” value is reported as 8.4% (inactive). With `CC(N)CCCC(C)(C)O` (configuration not stated) the “activation (splicing correction)” value was 1.25% (inactive). For `C=CCSCC1Nc2cc(Cl)c(S(N)(=O)=O)cc2S(=O)(=O)N1` (configuration not stated), the “activation (splicing correction)” value was 6.02% (inactive). With `Cc1cc(O)cc(C)c1Cl` the “activation (splicing correction)” value was 4.79% (inactive). In the case of `C[N+]1(C)CCCC(OC(=O)C(O)(c2ccccc2)c2ccccc2)C1` (configuration not stated), the “activation (splicing correction)” value is reported as 4.42% (inactive). In the case of `CC(=O)NCc1c(I)c(NC(C)=O)c(I)c(C(=O)O)c1I`, the “activation (splicing correction)” value is reported as -2.71% (inactive). For `Cc1ccsc1/C=C/C1=NCCCN1C`, the “activation (splicing correction)” value was 2.38% (inactive). With `NC(N)=NCCN1CCCCCCC1` the “activation (splicing correction)” value was 8.67% (inactive). For `O=C(O)c1cc(=O)c2ccccc2o1`, the “activation (splicing correction)” value was -5.11% (inactive). For `CC(=O)Oc1cccc(O)c1`, the “activation (splicing correction)” value was -0.361% (inactive). With `COc1ccc(NS(=O)(=O)c2ccc(N)cc2)nn1` the “activation (splicing correction)” value was 8.66% (inactive). With `OC(CCN1CCCC1)(c1ccccc1)C1CCCCC1` (configuration not stated) the “activation (splicing correction)” value was 1.08% (inactive). For `Cc1onc(-c2ccccc2)c1-c1ccc(S(N)(=O)=O)cc1`, the “activation (splicing correction)” value was -7.2% (inactive). In the case of `Cc1c(NC(=O)c2cccnc2)c(=O)n(-c2ccccc2)n1C`, the “activation (splicing correction)” value is reported as 0.214% (inactive). With `Cn1c(=O)c2c(ncn2CCO)n(C)c1=O` the “activation (splicing correction)” value was -1.85% [at 38.3 µM] (inactive). With `CCOC(N)=O` the “activation (splicing correction)” value was 7% (inactive). In the case of `COc1ccc2cc(CCC(C)=O)ccc2c1`, the “activation (splicing correction)” value is reported as 2.91% (inactive). With `Nc1ccc(C(=O)Oc2ccccc2)c(O)c1` the “activation (splicing correction)” value was -0.41% [at 38.3 µM] (inactive). For `CCN(CC)CCOC(=O)C(c1ccccc1)c1ccccc1`, the “activation (splicing correction)” value was 4.04% (inactive). In the case of `C/C=C/C(=O)N(CC)c1ccccc1C`, the “activation (splicing correction)” value is reported as -1.6% (inactive). In the case of `Cn1c([N+](=O)[O-])cnc1COC(N)=O`, the “activation (splicing correction)” value is reported as 7.34% (inactive). For `O=C(O)c1ccccc1OP(=O)(O)O`, the “activation (splicing correction)” value was 6.93% (inactive). In the case of `CCCCCC(C)N` (configuration not stated), the “activation (splicing correction)” value is reported as -0.288% (inactive). For `NS(=O)(=O)c1cc(C2(O)NC(=O)c3ccccc32)ccc1Cl` (configuration not stated), the “activation (splicing correction)” value was 2.84% (inactive).

— PubChem BioAssay (NCATS)
